{"source": "paper PMC5540273", "about": "(PLoS ONE, 2017);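 also: kd values determined as follow-up on hits from a single-replicate KINOMEscan panel screen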", "key": {"[1]": {"test_system": "RPS6KA4(Kin.Dom.1-N-terminal)"}, "[2]": {"test_system": "T1, RSK1(Kin.Dom.2-C-terminal)", "T1 construct": "gene RPS6KA1"}, "[3]": {"test_system": "T2, RSK2(Kin.Dom.2-C-terminal)", "T2 construct": "gene RPS6KA3"}, "[4]": {"test_system": "T3, RSK4(Kin.Dom.1-N-terminal)", "T3 construct": "gene RPS6KA6"}}, "data": [{"smiles": "Nc1ncnc2occ(-c3ccc4c(c3)CCN4C(=O)Cc3cc(F)ccc3F)c12", "note": "[GSK2645446]", "values": [{"measurement": "Kd", "setting": "RIPK1", "value": 0.41, "unit": "µM"}]}, {"smiles": "c1ccc(-c2ccnc3[nH]ccc23)cc1", "note": "[SB-693578]", "values": [{"measurement": "Kd", "setting": "ROCK2", "value": 0.53, "unit": "µM"}]}, {"smiles": "Cc1nccc(-c2c(-c3ccc(F)cc3)ncn2CCCN2CCOCC2)n1.Cl", "note": "[SB-282975]", "values": [{"measurement": "Kd", "setting": "[1]", "value": "> 10", "unit": "µM"}]}, {"smiles": "O=C1NC(=O)C(c2ccc(Cl)cc2)=C1Nc1cccc(Cl)c1", "note": "[SB-317651]", "values": [{"measurement": "Kd", "setting": "[1]", "value": "> 10", "unit": "µM"}]}, {"smiles": "Cn1cnc2c(N)ncnc21", "note": "[SKF-97623]", "values": [{"measurement": "Kd", "setting": "[2]", "value": "> 10", "unit": "µM"}]}, {"smiles": "NS(=O)(=O)c1cccc(N/C=C2\\C(=O)Nc3ccc(S(=O)(=O)Cc4c(Cl)cccc4Cl)cc32)c1", "note": "[GSK398099]", "values": [{"measurement": "Kd", "setting": "[2]", "value": "> 10", "unit": "µM"}]}, {"smiles": "COc1ccc(Nc2nccc(N3CCC(NC(=O)C(C)c4ccc(Cl)cc4)CC3)n2)cc1", "note": "(stereo not drawn) [GSK1379812]", "values": [{"measurement": "Kd", "setting": "[3]", "value": "> 10", "unit": "µM"}]}, {"smiles": "O=C(Nc1n[nH]c2nc(-c3cccs3)c(Br)cc12)C1CC1", "note": "[SB-735297]", "values": [{"measurement": "Kd", "setting": "[4]", "value": 3.8, "unit": "µM"}]}, {"smiles": "Cn1cncc1C(=O)NC1CCN(c2ccnc(Nc3ccc(F)cc3)n2)C1", "note": "(stereo not drawn) [GSK1379717]", "values": [{"measurement": "Kd", "setting": "SRPK1", "value": "> 10", "unit": "µM"}]}]}
